A short description of assay [1]: BSK_CASM3C_SRB: Viability Assessment in the BioMAP Diversity Plus: CASM3C Assay (AID 2283050).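 Also: total protein by SRB staining as cytotoxicity measure in parallel cultures.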 The conditions noted are these: primary human coronary artery smooth muscle cells.
Read-out in assay [2]: Thrombomodulin, THBD (gene 7056)
Kind of assay: BSK_CASM3C_Thrombomodulin: BioMAP Diversity Plus: CASM3C Assay for Thrombomodulin Biomarker Activity (AID 2283051).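 Also: thrombomodulin protein level measured by ELISA 24 h after dosing.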 Particulars: primary human coronary artery smooth muscle cells; actives raise or lower the signal.

Read-out in assay [3]: Tissue Factor, F3 (gene 2152)
As to the kind of experiment: BSK_CASM3C_TissueFactor: BioMAP Diversity Plus: CASM3C Assay for Tissue Factor Biomarker Activity (AID 2283052).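 Also: cell surface tissue factor protein level read by ELISA.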 Particulars: primary human coronary artery smooth muscle cells; actives raise or lower the signal.

Read-out in assay [4]: Interferon-gamma inducible Protein 10 (IP10), CXCL10 (gene 3627)
Kind of assay: BSK_hDFCGF_IP10: BioMAP Diversity Plus: hDFCGF Assay for Interferon-gamma inducible Protein 10 (IP10) Biomarker Activity (AID 2283053). Particulars: primary human foreskin fibroblasts; actives raise or lower the signal. In short, it runs like this:
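Human foreskin fibroblast primary cells (hDFCGF system) were dosed with chemical and assayed at 24 h; IP-10 measured by ELISA. Activity fitted bidirectionally relative to DMSO negative control as baseline.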

Read-out in assay [5]: Urokinase-type plasminogen activator receptor (uPAR), PLAUR (gene 5329)
As to the kind of experiment: BSK_CASM3C_uPAR: BioMAP Diversity Plus: CASM3C Assay for Urokinase-type plasminogen activator receptor (uPAR) Biomarker Activity (AID 2283054).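 Also: cell-surface uPAR protein level quantified by ELISA.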 The conditions noted are these: primary human coronary artery smooth muscle cells; actives raise or lower the signal.

Read-out in assay [6]: Vascular cell adhesion molecule 1 (VCAM1), VCAM1 (gene 7412)
Kind of assay: BSK_CASM3C_VCAM1: BioMAP Diversity Plus: CASM3C Assay for Vascular cell adhesion molecule 1 (VCAM1) Biomarker Activity (AID 2283055).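 Also: VCAM-1 protein level quantified by ELISA on the cells.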 The conditions noted are these: primary human coronary artery smooth muscle cells; actives raise or lower the signal.

Read-out in assay [7]: Collagen III, COL3A1 (gene 1281)
As to the kind of experiment: BSK_hDFCGF_CollagenIII: BioMAP Diversity Plus: hDFCGF Assay for Collagen III Biomarker Activity (AID 2283056). The conditions noted are these: primary human foreskin fibroblasts; actives raise or lower the signal. In short, it runs like this: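 Cells: human foreskin fibroblasts, primary. Dosing followed by 24 h incubation, then ELISA for collagen III. Both increases and decreases scored relative to DMSO.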

Read-out in assay [8]: Epidermal growth factor receptor (EGFR), EGFR (gene 1956)
Kind of assay: BSK_hDFCGF_EGFR: BioMAP Diversity Plus: hDFCGF Assay for Epidermal growth factor receptor (EGFR) Biomarker Activity (AID 2283057). The conditions noted are these: primary human foreskin fibroblasts; actives raise or lower the signal. Put shortly:
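Primary human foreskin fibroblasts were exposed to compound for 24 h, after which cell-surface EGFR was quantified by ELISA. Activity was fitted bidirectionally against the DMSO negative control as baseline.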

Read-out in assay [9]: Interleukin-8 (IL8), CXCL8 (gene 3576)
As to the kind of experiment: BSK_hDFCGF_IL8: BioMAP Diversity Plus: hDFCGF Assay for Interleukin-8 (IL8) Biomarker Activity (AID 2283058). The conditions noted are these: primary human foreskin fibroblasts; actives raise or lower the signal. Put shortly: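 IL-8 levels from compound-treated primary human fibroblasts were read by ELISA at 24 h, with DMSO serving as baseline for bidirectional fitting.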

Assay [10] in a line: BSK_hDFCGF_Proliferation: Cell Proliferation Assessment in the BioMAP Diversity Plus: hDFCGF Assay (AID 2283059).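 Also: curves fitted for both rise and fall of signal versus DMSO baseline.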 The conditions noted are these: primary human foreskin fibroblasts. Put shortly: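 Total protein read at 560 nm after 0.1% SRB staining of TCA-fixed human skin fibroblasts, […]. Activity is fitted in both directions relative to DMSO as baseline.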

This note sets out measurements from PubChem BioAssay (EPA / NIEHS).

Calls of active or inactive are those of the source. The calls were made as follows: active = hit-call score of the fitted dose curve at least 0.9, where 1 is the maximum; inactive = score below 0.9.

For `c1nc[nH]n1`, the outcome in assay [1], in [2], in [3], in assay [4], in assay [5] and in assay [6] was inactive. The outcome in [7], in assay [8], in [9] and in assay [10] was inactive.
With `CCCCc1ccccc1`, the result in [1], in [2], in [3], in assay [4], in assay [5] and in assay [6] was inactive. The result in [7], in assay [8], in assay [9] and in assay [10] was inactive.
As to `O=S(=O)(F)C(F)(F)C(F)(F)C(F)(F)C(F)(F)C(F)(F)C(F)(F)C(F)(F)C(F)(F)F`, the outcome in [1], in [2], in [3], in assay [4], in assay [5] and in assay [6] was inactive. In addition, the outcome in [7], in assay [8], in [9] and in [10] was inactive.
Broadly, the AC50 is the concentration at which the activity in the assay is half-maximal. For the compound `O=c1ssc(Cl)c1Cl`, the concentration at half-maximal activity (AC50) in [1] was 3.99 µM (active); in assay [3], 6610 nM (active); in assay [4], 3.7 µM (active); in assay [5], 6830 nM (active); in [6], 4.48 µM (active); in assay [7], 8.15 µM (active). Also, the AC50 in assay [8] was 3.16 µM (active); in assay [9], 13.1 µM (active); in [10], 0.577 µM (active). In assay [2], the result was inactive.
In the case of `Cc1c([N+](=O)[O-])cc2c(c1[N+](=O)[O-])C(C)(C)CC2(C)C`, the outcome in [1], in [3], in [4], in assay [6], in assay [8] and in assay [9] was inactive. The AC50 in [2] was 7.74 µM (active); in assay [5], 384 nM (active); in [7] it was 3.32 µM (active); in [10], 20 µM (active).
With `CCCN(CCC)c1c([N+](=O)[O-])cc(C(C)C)cc1[N+](=O)[O-]`, the outcome in assay [1], in [3], in assay [5], in assay [6] and in assay [9] was inactive. Besides, the AC50 was 20 µM (active) in assay [2]; 20 µM (active) in assay [4]; 9.07 µM (active) in assay [7]; 20 µM (active) in [8]; 13.3 µM (active) in [10].
For the compound `c1cc2c3c(cccc3c1)CC2`, the result in assay [1], in [2], in [3], in [4], in [5] and in assay [6] was inactive. For the same compound, the outcome in assay [7], in assay [8], in assay [9] and in assay [10] was inactive.
Regarding `OCC(F)(F)OC(F)(F)C(F)(F)OC(F)(F)CO`, the outcome in assay [1], in [2], in assay [3], in assay [4], in assay [5] and in assay [6] was inactive. Moreover, the result in [7], in assay [8], in [9] and in assay [10] was inactive.
With `CCCCN(CCCC)SN(C)C(=O)Oc1cccc2c1OC(C)(C)C2`, the AC50 in [1] was 33.7 µM (active); in [2], 29.1 µM (active); in assay [4], 8.12 µM (active); in [6], 13.4 µM (active); in assay [7], 5.49 µM (active); in assay [9], 16.2 µM (active). The AC50 in [10] is 6.34 µM (active). Further, the result in assay [3], in assay [5] and in assay [8] was inactive.
Take `N#Cc1c(-c2ccc(Cl)cc2)[nH]c(C(F)(F)F)c1Br`: the AC50 in assay [1] is 0.865 µM (active); in [3], 224 nM (active); in [4], 20 µM (active); in assay [5], 773 nM (active); in [6], 30.1 µM (active); in assay [7], 0.0161 µM (active). Besides, the AC50 in assay [10] was 0.731 µM (active). The result in assay [2], in assay [8] and in assay [9] was inactive.
As for `Cc1cccc(N)c1`, the outcome in [1], in [2], in assay [3], in assay [4], in assay [5] and in assay [6] was inactive. In addition, the result in assay [7], in assay [8] and in [9] was inactive. In assay [10], the AC50 was 0.148 µM (active).
For `O=C(O)C(Cl)Cl`, the outcome in assay [1], in assay [2], in [3], in [4], in [5] and in [6] was inactive. Also, the outcome in [7], in assay [8], in [9] and in assay [10] was inactive.
Consider `COP(=O)(CCC(=O)NCO)OC`, for which the result in assay [1], in assay [2], in assay [3], in assay [4], in assay [5] and in assay [6] was inactive. Also, the outcome in [7], in [8], in assay [9] and in assay [10] was inactive.
On to `CC(Cl)CN(C)C` (stereo not given), for which the result in assay [1], in [2], in [3], in assay [4], in [6] and in assay [7] was inactive. The outcome in assay [8], in assay [9] and in assay [10] was inactive. The AC50 in assay [5] was 177 nM (active).
As to `CC(C)(C)OOC(C)(C)C`, the outcome in assay [1], in assay [2], in [3], in assay [4], in [5] and in assay [6] was inactive. For the same compound, the result in assay [7], in [8], in assay [9] and in assay [10] was inactive.
`O=P(OCC(Br)CBr)(OCC(Br)CBr)OCC(Br)CBr` (stereo not given): the outcome in assay [1], in assay [2], in [3], in [4], in [5] and in assay [6] was inactive. Moreover, the outcome in [7], in assay [8], in [9] and in [10] was inactive.
Take `CCCCN(CCCC)N=O`: the result in assay [1], in assay [2], in [3], in [4], in [5] and in [6] was inactive. For the same compound, the result in [7], in [8], in assay [9] and in assay [10] was inactive.
Regarding `[N-]=[N+]=[N-]`, the result in assay [1], in assay [2], in assay [3], in assay [4], in assay [5] and in [6] was inactive. The outcome in assay [7], in assay [8], in assay [9] and in [10] was inactive.
`CCOP(=S)(NC(C)C)Oc1ccccc1C(=O)OC(C)C` (stereo not given): the result in assay [1], in assay [2], in assay [3], in [4], in [5] and in [6] was inactive. For the same compound, the result in assay [7], in assay [8], in assay [9] and in [10] was inactive.
Regarding `C=CC(=O)OCC(CC)(COC(=O)C=C)COC(=O)C=C`, the AC50 is 2.21 µM (active) in assay [1]; 847 nM (active) in assay [3]; 1.71 µM (active) in [4]; 1970 nM (active) in assay [5]; 1.65 µM (active) in assay [6]; 1.03 µM (active) in assay [7]. Also, the values for the AC50 in assay [8], in [9] and in [10] were 1.59 µM (active), 3.17 µM (active) and 0.795 µM (active), respectively. For the same compound, in [2], the result was inactive.
`O=P(Oc1ccccc1)(Oc1ccccc1)Oc1ccccc1`: the result in assay [1], in assay [3], in [4], in assay [5], in assay [6] and in [8] was inactive. The outcome in assay [9] was inactive. Besides, the figures for the AC50 in assay [2], in [7] and in assay [10] were 29.6 µM (active), 8.45 µM (active) and 14.2 µM (active), respectively.
